Data: PubChem BioAssay (NCATS)
Results filed as inconclusive are left out. A number with no mark means an inactive call. Active and inactive are the calls of the source. Calls follow the shape of the dose curve; as a rule, active = well fitted curve in the direction sought with a large enough effect; inconclusive = small, poorly fitted or top-dose-only effect, or another doubt; inactive = no such curve, though single readings can be large; an effect the other way counts as inactive or inconclusive.

What was measured:
[1] = Quantitative High-Throughput drug screen in 47 multiple myeloma cell lines against the NCATS MIPE library collection: KMS12PE_JCRB cell viability assay (AID 1918972); also: nearly all actives have a fitted effect of over 30% in size
In short: (§1)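 We plated 500 myeloma cells per well, pinned in MIPE 4.0 compounds, and incubated for 48 hours at 37C. ATP was then quantified with CellTiter-Glo, with DMSO and media-only wells defining 100% and 0%.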

[2] = Quantitative High-Throughput drug screen in 47 multiple myeloma cell lines against the NCATS MIPE library collection: KMS20_JCRB cell viability assay (AID 1918973); also: nearly all actives have a fitted effect of over 45% in size
In short: as §1

[3] = Quantitative High-Throughput drug screen in 47 multiple myeloma cell lines against the NCATS MIPE library collection: KMS21BM_JCRB cell viability assay (AID 1918974); details: ATP luminescence, 48 h; viability: at 45.8 µM (top of the series)
In short: as §1

[4] = Quantitative High-Throughput drug screen in 47 multiple myeloma cell lines against the NCATS MIPE library collection: KMS26_JCRB cell viability assay (AID 1918975); also: nearly all actives have a fitted effect of over 45% in size
In short: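 Relative luminescence from CellTiter-Glo served as the viability signal, referenced to DMSO-treated (100%) and cell-free medium (0%) controls. Treatment lasted 48 hours at 37C with 500 cells per well.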

[5] = Quantitative High-Throughput drug screen in 47 multiple myeloma cell lines against the NCATS MIPE library collection: MMM1_PLB cell viability assay (AID 1918976); also: nearly all actives have a fitted effect of over 35% in size
In short: (§2)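 Plated at 500 cells per well, myeloma lines received MIPE 4.0 compounds by pin tool. Following 48 h culture at 37 °C, CellTiter-Glo luminescence gave viability relative to DMSO and media-only controls.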

[6] = Quantitative High-Throughput drug screen in 47 multiple myeloma cell lines against the NCATS MIPE library collection: NCIH929_DSMZ cell viability assay (AID 1918978); also: nearly all actives have a fitted effect of over 35% in size
In short: as §2

[7] = Quantitative High-Throughput drug screen in 47 multiple myeloma cell lines against the NCATS MIPE library collection: OCIMY1_PLB cell viability assay (AID 1918979); also: nearly all actives have a fitted effect of over 35% in size
In short: as §2

[8] = Quantitative High-Throughput drug screen in 47 multiple myeloma cell lines against the NCATS MIPE library collection: MM1S_ATCC cell viability assay (AID 1918980); also: nearly all actives have a fitted effect of over 45% in size
In short: as §2

[9] = Quantitative High-Throughput drug screen in 47 multiple myeloma cell lines against the NCATS MIPE library collection: MM1R_ATCC cell viability assay (AID 1918981); also: nearly all actives have a fitted effect of over 35% in size
In short: as §2

[10] = Quantitative High-Throughput drug screen in 47 multiple myeloma cell lines against the NCATS MIPE library collection: LP1_DSMZ cell viability assay (AID 1918982); also: nearly all actives have a fitted effect of over 35% in size
In short: as §2

[11] = Quantitative High-Throughput drug screen in 47 multiple myeloma cell lines against the NCATS MIPE library collection: L363_DSMZ cell viability assay (AID 1918984); details: L363 myeloma viability, CellTiter-Glo ATP luminescence, 48 h; viability (% of control): at 45.8 µM (top of the series); also: nearly all actives have a fitted effect of over 40% in size
In short: as §2

[12] = Quantitative High-Throughput drug screen in 47 multiple myeloma cell lines against the NCATS MIPE library collection: KMS34_JCRB cell viability assay (AID 1918985); also: nearly all actives have a fitted effect of over 40% in size
In short: as §2

[13] = Quantitative High-Throughput drug screen in 47 multiple myeloma cell lines against the NCATS MIPE library collection: OCIMY7_PLB cell viability assay (AID 1918987); details: OCI-MY7 myeloma viability, CellTiter-Glo ATP, 48 h; viability (% of DMSO): at 45.8 µM (top of the series); also: nearly all actives have a fitted effect of over 65% in size
In short: as §2

[14] = Quantitative High-Throughput drug screen in 47 multiple myeloma cell lines against the NCATS MIPE library collection: OCIMY5_PLB cell viability assay (AID 1918988); also: nearly all actives have a fitted effect of over 65% in size
In short: as §2

[15] = Quantitative High-Throughput drug screen in 47 multiple myeloma cell lines against the NCATS MIPE library collection: OPM1_PLB cell viability assay (AID 1918989); also: nearly all actives have a fitted effect of over 40% in size
In short: as §2

[16] = Quantitative High-Throughput drug screen in 47 multiple myeloma cell lines against the NCATS MIPE library collection: SKMM1_PLB cell viability assay (AID 1919863); details: SKMM1 myeloma viability, CellTiter-Glo ATP, 48 h; viability: stronger effect = lower value; also: nearly all actives have a fitted effect of over 35% in size
In short: as §2

[17] = Quantitative High-Throughput drug screen in 47 multiple myeloma cell lines against the NCATS MIPE library collection: U266_ATCC cell viability assay (AID 1919864); also: nearly all actives have a fitted effect of over 35% in size
In short: as §2

[18] = Quantitative High-Throughput drug screen in 47 multiple myeloma cell lines against the NCATS MIPE library collection: XG6_PLB cell viability assay (AID 1919865); also: nearly all actives have a fitted effect of over 40% in size
In short: as §2

[19] = Quantitative High-Throughput drug screen in 47 multiple myeloma cell lines against the NCATS MIPE library collection: KMS28PE_JCRB cell viability assay (AID 1918983); also: nearly all actives have a fitted effect of over 35% in size
In short: as §2

[20] = Quantitative High-Throughput drug screen in 47 multiple myeloma cell lines against the NCATS MIPE library collection: MOLP8_DSMZ cell viability assay (AID 1918977); also: nearly all actives have a fitted effect of over 45% in size
In short: as §2
Potency is read from the fitted curve at half-maximal effect.

O=c1[nH]nc(OCCCc2ccc(Cl)cc2)c(NCc2cccnc2)c1Br
Potency [1]: 2.64 µM (active)
Potency [2]: 1.05 µM (active)
Potency [3]: 4.69 µM (active)
Potency [4]: 14.8 µM (active)
Potency [5]: 16.6 µM (active)
Potency [6]: 7.43 µM (active)
Potency [7]: 18.7 µM (active)
Potency [8]: 8.33 µM (active)
Potency [9]: 16.6 µM (active)
Potency [10]: 14.8 µM (active)
Potency [11]: 3.72 µM (active)
Potency [12]: 20.9 µM (active)
Potency [13]: 7.43 µM (active)
Potency [14]: 18.7 µM (active)
Potency [15]: 4.69 µM (active)
Potency [16]: 18.7 µM (active)
Potency [17]: 7.43 µM (active)
Potency [18]: 2.96 µM (active)

COC(=O)Nc1ccc(-c2nc(N3CCOCC3)c3cnn(C4CCN(C(=O)OC)CC4)c3n2)cc1
Potency [1]: 1.66 µM (active)
Potency [2]: 0.0148 µM (active)
Potency [3]: 0.0526 µM (active)
Potency [4]: 1.66 µM (active)
Potency [5]: 0.418 µM (active)
Potency [7]: 5.26 µM (active)
Potency [8]: 0.0066 µM (active)
Potency [9]: 0.743 µM (active)
Potency [10]: 0.235 µM (active)
Potency [19]: 1.18 µM (active)
Potency [11]: 0.0935 µM (active)
Potency [12]: 1.05 µM (active)
Potency [13]: 0.0235 µM (active)
Potency [14]: 1.18 µM (active)
Potency [15]: 0.372 µM (active)
Potency [16]: 11.8 µM (active)
Potency [17]: 1.32 µM (active)

CNC1CCC(N(Cc2cccc(-c3ccncc3)c2)C(=O)c2sc3ccccc3c2Cl)CC1 (stereo not given)
Potency [1]: 8.33 µM (active)
Potency [2]: 5.26 µM (active)
Potency [4]: 20.9 µM (active)
Potency [5]: 20.9 µM (active)
Potency [20]: 16.6 µM (active)
Potency [6]: 10.5 µM (active)
Potency [7]: 23.5 µM (active)
Potency [8]: 20.9 µM (active)
Potency [9]: 18.7 µM (active)
Potency [10]: 26.4 µM (active)
Potency [19]: 23.5 µM (active)
Potency [13]: 10.5 µM (active)
Potency [14]: 18.7 µM (active)
Potency [16]: 18.7 µM (active)
Potency [18]: 8.33 µM (active)

OC(c1cc(C(F)(F)F)nc2c(C(F)(F)F)cccc12)C1CCCCN1 (stereo not given)
Potency [1]: 20.9 µM (active)
Potency [2]: 10.5 µM (active)
Potency [4]: 29.6 µM (active)
Potency [5]: 23.5 µM (active)
Potency [20]: 23.5 µM (active)
Potency [6]: 20.9 µM (active)
Potency [8]: 20.9 µM (active)
Potency [10]: 18.7 µM (active)
Potency [19]: 26.4 µM (active)
Potency [13]: 10.5 µM (active)
Potency [14]: 14.8 µM (active)
Potency [15]: 18.7 µM (active)
Potency [16]: 23.5 µM (active)
Potency [17]: 26.4 µM (active)
Potency [18]: 26.4 µM (active)

CCOC(=O)N1c2ccc(C(F)(F)F)cc2[C@@H](N(Cc2cc(C(F)(F)F)cc(C(F)(F)F)c2)C(=O)OC)C[C@H]1CC
Potency [1]: inactive
Potency [2]: inactive
Potency [4]: 3.32 µM (active)
Potency [5]: 8.33 µM (active)
Potency [6]: 8.33 µM (active)
Potency [7]: 16.6 µM (active)
Potency [9]: 2.96 µM (active)
Potency [19]: 4.69 µM (active)
Potency [11]: inactive
Potency [12]: 5.26 µM (active)
Potency [13]: inactive
Potency [14]: 4.69 µM (active)
Potency [15]: 3.32 µM (active)

CC(=O)OCC(=O)[C@@]12OC(C)(C)O[C@H]1C[C@H]1[C@@H]3C[C@H](F)C4=CC(=O)C=C[C@]4(C)[C@@]3(F)[C@@H](O)C[C@@]12C
Potency [1]: inactive
Potency [2]: inactive
Potency [4]: inactive
Potency [6]: inactive
Potency [7]: inactive
Potency [8]: 0.0372 µM (active)
Potency [9]: inactive
Potency [10]: 0.0264 µM (active)
Potency [19]: inactive
Potency [11]: inactive
Potency [12]: inactive
Potency [13]: inactive
Potency [15]: inactive
Potency [17]: inactive
Potency [18]: inactive

O=S(=O)(NCCNCC=Cc1ccc(Br)cc1)c1cccc2cnccc12
Potency [1]: 16.6 µM (active)
Potency [2]: 11.8 µM (active)
Potency [5]: 20.9 µM (active)
Potency [8]: 3.72 µM (active)
Potency [9]: 20.9 µM (active)
Potency [10]: 7.43 µM (active)
Potency [19]: 18.7 µM (active)
Potency [11]: 2.96 µM (active)
Potency [13]: 23.5 µM (active)
Potency [14]: 14.8 µM (active)
Potency [16]: 18.7 µM (active)
Potency [17]: 20.9 µM (active)
Potency [18]: 2.64 µM (active)

CCOC(=O)[C@H](CCc1ccccc1)N[C@@H](C)C(=O)N1CCCC1C(=O)O (stereo not given in full)
Potency [1]: inactive
Potency [2]: inactive
Potency [4]: inactive
Potency [20]: inactive
Potency [7]: inactive
Potency [8]: 10.5 µM (active)
Potency [10]: inactive
Potency [19]: inactive
Potency [13]: inactive
Potency [15]: inactive
Potency [17]: 20.9 µM (active)
Potency [18]: 23.5 µM (active)

COc1cc2ncnc(Nc3cc(Br)c(O)c(Br)c3)c2cc1OC
Potency [1]: 6.62 µM (active)
Potency [2]: 0.0023 µM (active)
Potency [4]: inactive
Potency [20]: inactive
Potency [6]: inactive
Potency [8]: 0.0026 µM (active)
Potency [9]: 0.0418 µM (active)
Potency [19]: 1.48 µM (active)
Potency [12]: 6.62 µM (active)
Potency [13]: 0.0042 µM (active)
Potency [14]: 0.0023 µM (active)
Potency [15]: 2.35 µM (active)
Potency [16]: 0.0469 µM (active)
Potency [18]: 0.0047 µM (active)

N#CC(c1ccnc(NCCc2cccnc2)n1)c1nc2ccccc2s1 (stereo not given)
Potency [1]: 4.18 µM (active)
Potency [2]: 14.8 µM (active)
Potency [5]: 20.9 µM (active)
Potency [6]: 7.43 µM (active)
Potency [7]: inactive
Potency [9]: 18.7 µM (active)
Potency [10]: 18.7 µM (active)
Potency [11]: 4.69 µM (active)
Potency [12]: 14.8 µM (active)
Potency [13]: 2.96 µM (active)
Potency [14]: 13.2 µM (active)
Potency [15]: 14.8 µM (active)
Potency [18]: 5.9 µM (active)

Cc1ccccc1-n1c(Cn2nc(-c3cccc(O)c3)c3c(N)ncnc32)nc2cccc(C)c2c1=O
Potency [1]: 0.935 µM (active)
Potency [2]: 5.26 µM (active)
Potency [5]: 18.7 µM (active)
Potency [20]: 5.9 µM (active)
Potency [8]: 1.32 µM (active)
Potency [9]: 9.35 µM (active)
Potency [10]: 11.8 µM (active)
Potency [19]: 9.35 µM (active)
Potency [11]: 2.35 µM (active)
Potency [12]: 3.32 µM (active)
Potency [13]: 2.96 µM (active)
Potency [14]: 10.5 µM (active)
Potency [15]: 2.35 µM (active)
Potency [16]: 8.33 µM (active)
Potency [18]: 0.935 µM (active)
